In PubChem BioAssay (NCI) one finds growth data, which are given here for eight compounds.

Test in all cases: NCI-60 one-dose screen, 48 h (100 = growth as untreated, 0 = no growth, -100 = all killed)
What all share (settings): 10 µM unless noted

Test [1] concerns NCI-H23 lung.
Test [2] has as its system NCI-H226 lung.
The test system of test [3] is NCI-H322M lung.
The test system of test [4] is HOP-62 NSCLC.
For test [5], the system named is NCI-H460 lung.
Test [6] deals with HOP-92 NSCLC.
Test [7] has as its system NCI-H522 lung.
Test [8] deals with A549/ATCC NSCLC.
The subject of test [9] is 786-0 renal.
Test [10] has as its system COLO 205 colon.
The subject of test [11] is DU-145 prostate.
For test [12], the system named is MALME-3M melanoma.
In test [13] the test system is MDA-MB-231 breast.
Test [14] deals with SF-268 CNS.
The test system of test [15] is SF-295 CNS.
Test [16] deals with SF-539 CNS.
Test [17] relates to UACC-257 melanoma.
The test system of test [18] is M14 melanoma.
For test [19], the system named is RXF 393 renal.
Test [20] has as its system K-562 leukemia.

The panel holds about 83,000 compounds, 20% with a hit somewhere; the sample as a whole holds those more often.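 Each cell line was grown in a 96-well plate and treated with one concentration of compound for 48 hours. Values below 10 were considered active.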 A number with no mark means an inactive call. Active and inactive are the calls of the source.

On to `NC(=O)c1ccc[n+](CC(=O)N2CCN(c3cc4c(cc3F)c(=O)c(C(=O)O)cn4C3CC3)CC2)c1`, for which the growth in test [1] was 92.4%; in test [2], 97.3%; in test [3], 104%; in test [4], 111%; in [5] it was 101%; in test [6], 133%. The growth in test [7] is -73.1% (active); in test [8] it was 104%; in test [9], 74.6%; in [10] it was 63.1%; in test [11] it was 96.4%; in [12], 6.59% (active). For the same compound, the growth was 99.8% in [13]; 76.7% in [14]; 108% in test [15]; 88.6% in test [16]; 89.4% in test [17]; 76.4% in [18].
Take `O=C(O)c1ccc[n+](CC(=O)N2CCN(c3cc4c(cc3F)c(=O)c(C(=O)O)cn4C3CC3)CC2)c1`: the growth was 87.7% in [1]; 93.7% in test [2]; 103% in test [3]; 105% in [4]; 95.6% in test [5]; 109% in test [6]. Also, the growth in test [7] was -86.6% (active); in test [8] it was 106%; in test [9], 58.9%; in test [10], 45.4%; in test [11], 96.1%; in test [12] it was -34% (active). The growth is 98.3% in [13]; 70.1% in [14]; 116% in [15]; 69.1% in [16]; 80.1% in test [17]; 64.6% in test [18].
On to `Cc1ccc(/C=C/C(=O)c2ccc(N)cc2)c(C)c1`, for which the growth is 10.4% in test [1]; 109% in test [2]; 93% in [3]; 104% in [4]; 97.2% in [5]; 88.2% in test [6]. Also, the growth in test [7] is -76.5% (active); in test [8], 99.2%; in test [9], -63.5% (active); in test [10], 60.3%; in test [11], 78.3%; in test [12], -75.6% (active). The growth in test [13] was 56.8%; in [14], 36.6%; in test [15] it was 95.5%; in test [16], 91%; in [17], 108%; in test [18] it was 50.6%.
For `O=c1[nH]c2c(s1)CCCC2CN1CCCCC1` (configuration not stated), the growth in test [1] was 96.5%; in test [2] it was 95.1%; in [3], 112%; in [4] it was 83.7%; in test [5], 106%; in test [6], 104%. Also, the growth was 89.5% in test [7]; 80.4% in test [8]; 96.2% in test [9]; 98.4% in test [10]; 109% in test [11]; 107% in [12]. For the same compound, the growth in [13] was 133%; in test [14] it was 98.7%; in test [15] it was 104%; in test [16], 105%; in test [17] it was 92%; in test [18] it was 90.6%.
As for `Cc1cc2nc(-c3ccccc3)c(-c3ccccc3)nc2cc1C`, the growth in test [1] was 98.2%; in test [2], 94.9%; in [3] it was 112%; in [4], 111%; in test [5] it was 102%; in test [6], 89.6%. The growth was 94.9% in test [7]; 97.9% in test [8]; 95.4% in test [9]; 119% in test [10]; 112% in test [11]; 113% in [12]. The growth in test [13] is 94.5%; in [19], 111%; in test [14], 116%; in test [15], 90%; in test [16], 109%; in test [17], 117%.
With `COc1cccc(NC(=O)c2cccc(-c3cc(=O)c4c(OC)c(OC)c(OC)cc4o3)c2)c1`, the growth is 63.1% in test [1]; 63.3% in test [2]; 80.1% in [3]; 59.5% in [4]; 60.1% in [5]; 41.9% in [6]. Also, the growth in test [7] was 46.6%; in test [8], 62.8%; in test [9], 68.9%; in test [11], 71.8%; in [20] it was 40.3%; in test [12], 84.8%. The growth is 59.6% in test [13]; 47.9% in test [19]; 63.1% in [14]; 70.8% in [15]; 77.5% in [16]; 92.4% in test [17]. For the same compound, the growth in test [18] is 73.5%.
Consider `Fc1cc(C2=NNC(c3ccc[nH]3)C2)ccc1-n1ccc(C(F)(F)F)n1` (configuration not stated), for which the growth in test [1] was 89.2%; in test [2], 83.9%; in test [3], 86.3%; in test [4], 80.3%; in test [5] it was 64.8%; in test [6] it was 102%. In addition, the growth was 73.6% in test [7]; 68.4% in [8]; 85.8% in test [9]; 82.8% in test [11]; 62.2% in test [20]; 93.7% in test [12]. Further, the growth in test [13] was 62.7%; in test [19] it was 105%; in test [14], 67.3%; in [15] it was 71.3%; in [16], 88.1%; in [17] it was 98.5%. Besides, in test [18], the growth is 96.4%.
Regarding `O=CNc1cc(Cl)cc(Cl)c1`, the growth in [1] was 102%; in [2], 102%; in test [3], 104%; in [4], 102%; in test [5] it was 104%; in [6] it was 106%. In addition, the growth was 95.4% in test [7]; 102% in [8]; 104% in [9]; 109% in test [11]; 97.5% in [20]; 103% in test [12]. For the same compound, the growth was 85.6% in test [13]; 113% in test [19]; 106% in test [14]; 102% in [15]; 100% in [16]; 97.4% in [17]. In addition, in test [18], the growth is 103%.
